Consider eleven compounds from PubChem BioAssay (EPA / NIEHS).

Results filed as inconclusive are left out. Active and inactive are the calls of the source. How the source made its calls, unless noted: active means hit-call score of the fitted dose curve at least 0.9, where 1 is the maximum; inconclusive means response in the unintended direction; inactive means score below 0.9.

Assay [1] addresses bovine Estrogen Receptor (ER), ESR1 (gene 407238) (UniProt P49884). As to the kind of experiment: NVS_NR_bER: NovaScreen (NVS) Nuclear Receptor Binding Assay for bovine Estrogen Receptor (ER) (AID 2283345).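 Further: actives lower the bound radioligand count which means they displace the ER ligand.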 The gist of the method:
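Bovine uterine membranes; tritiated or iodinated radioligand; competitive displacement; 18 h; scintillation read; DMSO negative control; 25 uM duplicates, then concentration series for actives.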

The nature of assay [2]: TOX21_p53_BLA_p2_viability: Viability Assessment in the Tox21 HCT-116 p53 Agonism Beta-lactamase Assay, Phase 2 (AID 2283591).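 Further: compound exposure lasted 16 h at 37 °C; actives lower the ATP signal meaning cytotoxicity.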 The gist of the method:
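HCT-116 p53-bla cells (4000/well) rested 5 h at 37C, then received compounds in DMSO (217-fold dilution) for 16 h at 37C, 5% CO2. After the CCF4 read, CellTiter-Glo was added; ATP luminescence was read after 30 min at room temperature.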

For assay [3], the target named is Cellular tumor antigen p53 (Homo sapiens) (UniProt P04637). In words: TOX21_p53_BLA_p2_ratio: Tox21 HCT-116 p53 Agonism Beta-lactamase Assay, Ratio, Phase 2 (AID 2283592). The gist of the method:
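HCT116 p53-bla; 4000 cells/well; 5 h pre-incubation; cpd in DMSO, 217-fold dilution; 16 h 37C/5% CO2; CCF4-AM 2 h RT; Ex 405, Em 460/530 ratio; DMSO = baseline; positive fitting direction.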

Assay [4] can be described thus: TOX21_p53_BLA_p3_viability: Viability Assessment in the Tox21 HCT-116 p53 Agonism Beta-lactamase Assay, Phase 3 (AID 2283593).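 Further: cells exposed to compound for 16 h before reading.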 In a few lines:
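HCT-116 cells (4000/well) rested 5 h at 37C, then got DMSO compounds by pin tool (217-fold dilution) for 16 h at 37C, 5% CO2. After the bla read, CellTiter-Glo was added and luminescence read at 30 min, room temperature.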

Assay [5] concerns the target Cellular tumor antigen p53 (Homo sapiens) (UniProt P04637). As to the kind of experiment: TOX21_p53_BLA_p5_ratio: Tox21 HCT-116 p53 Agonism Beta-lactamase Assay, Ratio, Phase 5 (AID 2283599). In a few lines: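 HCT-116 cells carrying a p53-inducible beta-lactamase reporter were seeded at 4000 cells/well and dosed after 5 h with compound in DMSO (217-fold dilution). After 16 h at 37C, CCF4-AM substrate was added for 2 h, and the 460/530 nm emission ratio was scored as gain-of-signal versus DMSO.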

The nature of assay [6]: TOX21_p53_BLA_p5_viability: Viability Assessment in the Tox21 HCT-116 p53 Agonism Beta-lactamase Assay, Phase 5 (AID 2283600). In a few lines: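 4000 cells/well; 5 h pre-incubation; DMSO compounds pin-transferred, 217-fold dilution; 16 h, 37C/5% CO2; CCF4-AM 2 h RT; CellTiter-Glo 30 min RT; luminescence.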
The target of assay [7] is Cellular tumor antigen p53 (Homo sapiens) (UniProt P04637). As to the kind of experiment: TOX21_p53_BLA_p4_ratio: Tox21 HCT-116 p53 Agonism Beta-lactamase Assay, Ratio, Phase 4 (AID 2283601). In a few lines:
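HCT116 cells carrying an inducible beta-lactamase reporter were plated at 4000 cells/well, rested 5 h, then exposed to compounds in DMSO (217-fold dilution) for 16 h at 37C. CCF4-AM substrate was loaded 2 h at room temperature; 460/530 nm emission ratio scored gain-of-signal versus DMSO.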

A short description of assay [8]: ACEA_ER_AUC_viability: ACEA Biosciences xCELLigence Real-Time Cell Analysis on Estrogen Receptor Agonism for Viability (AID 2283782).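 Further: continuous compound exposure with impedance area under curve over 80 h; hit means loss of impedance signal meaning reduced cell growth or viability.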 In a few lines: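 T-47D human breast cells in phenol red-free RPMI1640 with 10% charcoal-stripped FBS were dosed with an 8-point 1:4 dilution series from 100 uM top final concentration, in duplicate. Impedance-based growth was followed for 80 h; AUC analysed versus DMSO.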

Assay [9] in a line: CCTE_Harrill_HTTr_Viability_MCF7: CCTE's 6-hour Cell Viability Assessment for the High-Throughput Transcriptomics (HTTr) Platform, in MCF-7 cells cultured in DMEM + 10% fetal bovine serum, Harrill Lab (AID 2284010; active means hit-call score of the fitted dose curve at least 0.9, where 1 is the maximum; inactive means score below 0.9). The gist of the method: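 Viability measured through PI dye exclusion by high-content imaging at 6 h post-dosing.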
Assay [10] in a line: CCTE_Harrill_HTTr_Apoptosis_MCF7: CCTE's 6-hour Apoptosis Assessment for the High-Throughput Transcriptomics (HTTr) Platform, in MCF-7 cells cultured in DMEM + 10% fetal bovine serum, Harrill Lab (AID 2284011; active means hit-call score of the fitted dose curve at least 0.9, where 1 is the maximum; inactive means score below 0.9). The gist of the method: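 MCF-7 (DMEM + 10% FBS), 384-well; 8-pt dilution series, 6 h chemical exposure; caspase-3/7 activation via CellEvent Caspase 3/7 Green, HCI; bidirectional fit vs DMSO.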

In assay [11] the target is Estrogen receptor (Homo sapiens) (UniProt P03372). In words: NVS_NR_hER: NovaScreen (NVS) Nuclear Receptor Binding Assay for human Estrogen Receptor (ER) (AID 2283348). The gist of the method:
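Cell-free radioligand binding with protein extracted from MCF7 cells; scintillation counting 18 hours after dosing. Loss of signal versus DMSO baseline read as displacement; primary single-concentration screen at 25 uM in duplicate, actives retested in concentration series.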

A short description of assay [12]: TOX21_p53_BLA_p4_viability: Viability Assessment in the Tox21 HCT-116 p53 Agonism Beta-lactamase Assay, Phase 4 (AID 2283597).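 Further: hits lower the luminescence signal meaning cytotoxicity.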 In a few lines:
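Cells plated, 5 h pre-incubation; DMSO compounds pinned (217-fold dilution); 16 h, 37C/5% CO2; CCF4-AM 2 h RT; CellTiter-Glo 30 min RT; luminescence read.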

A short description of assay [13]: CCTE_Harrill_HTTr_CellCount_MCF7: CCTE's Cell Proliferation Assessment for the High-Throughput Transcriptomics (HTTr) Platform, Harrill Lab (AID 2284012).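 Further: count of Hoechst-stained nuclei per well by high-content imaging in MCF-7 cells; cells exposed to compound for six hours; intended direction is loss of nuclei count meaning fewer cells.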 In a few lines:
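Nuclei counting (Hoechst, high content imaging) in MCF-7 after a 6 h treatment at eight concentrations. Activity fitted bidirectionally, DMSO as negative control.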

For assay [14], the target named is Cellular tumor antigen p53 (Homo sapiens) (UniProt P04637). In words: TOX21_p53_BLA_p3_ratio: Tox21 HCT-116 p53 Agonism Beta-lactamase Assay, Ratio, Phase 3 (AID 2283596). In a few lines:
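HCT116 p53-bla cells (4000/well) given compound in DMSO (217-fold dilution) after 5 h, incubated 16 h at 37C. CCF4-AM substrate 2 h at room temperature; 460/530 nm emission ratio, gain fitted against DMSO.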

Assay [15] addresses mouse Estrogen Receptor alpha (Era), Esr1 (gene 13982) (UniProt P19785). As to the kind of experiment: NVS_NR_mERa: NovaScreen (NVS) Nuclear Receptor Binding Assay for mouse Estrogen Receptor alpha (Era) (AID 2283378).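 Further: hit means loss of bound radioligand signal relative to DMSO.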 In a few lines:
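Extracted mouse Era incubated with tritiated or iodinated radioligand plus test chemical, 18 h. Bound fraction separated on filters, counted by scintillation. DMSO = negative control/baseline; duplicate single-point at 25 uM, then concentration-response follow-up.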

Assay [16] deals with rat Oxytocin Receptor (OXT), Oxtr (gene 25342) (UniProt P70536). As to the kind of experiment: NVS_GPCR_rOXT: NovaScreen (NVS) G Protein-Coupled Receptor Assay for rat Oxytocin Receptor (OXT) (AID 2283330). The gist of the method: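 Radioligand displacement on rat uterine membranes, 1 h incubation, filter-based scintillation counting. Chemicals were screened in duplicate at 25 uM, and those passing threshold were retested in concentration-response up to 50 uM. Loss of binding was fitted versus DMSO.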

Assay [17] deals with PGR (gene 5241) (UniProt P06401). In words: TOX21_PR_BLA_Followup_Antagonist_ratio: Tox21 HEK293 Progesterone Receptor (PR) Antagonism Beta-lactamase Follow-Up Assay, Ratio (AID 2283934). In a few lines: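 Antagonist mode used 1 nM R5020 (final) as agonist on a beta-lactamase reporter line in HEK293T cells. Activity was taken from the substrate cleavage ratio after 16 hr exposure.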

Assay [18] can be described thus: TOX21_PR_BLA_Followup_Antagonist_viability: Viability Assessment in the Tox21 HEK293 Progesterone Receptor (PR) Antagonism Beta-lactamase Follow-Up Assay (AID 2283936).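 Further: hits lower the luminescence signal meaning cytotoxicity.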 In a few lines: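 PR-UAS-bla HEK293T cells (3,000/well, 2% charcoal-stripped FBS) given compound plus R5020 agonist, 16 h at 37C. CellTiter-Glo added after bla read, 30 min at room temperature; luminescence loss indicates cytotoxicity.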

Assay [19] is described as follows: TOX21_PR_LUC_Followup_Antagonist_viability: Viability Assessment in the Tox21 HEK293 Progesterone Receptor (PR) Antagonism Luciferase Follow-Up Assay (AID 2283940). In a few lines: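 Cellular ATP, measured with luciferase-coupled CellTiter-Glo, served as the viability endpoint after HEK293-PR-A-luc cells were exposed to test compounds for 16 h at 37C.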
The nature of assay [20]: TOX21_PR_LUC_Followup_Agonist_viability: Viability Assessment in the Tox21 HEK293 Progesterone Receptor (PR) Agonism Luciferase Follow-Up Assay (AID 2283941).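 Further: loss of signal means cytotoxicity so actives lower viability.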 The gist of the method: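 Luminescent ATP quantitation (CellTiter-Glo) serves as the read-out; a drop flags cytotoxic compounds. Cells are HEK293-PR-A-luc grown in 10% charcoal-stripped FBS, plated 3,000/well, and exposed to compound for 16 h.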

A word on the AC50: it is the midpoint of the concentration-response curve, whichever way the signal moves.

Chain of bovine Estrogen Receptor (ER), ESR1 (gene 407238) (P49884 whole entry, looked up): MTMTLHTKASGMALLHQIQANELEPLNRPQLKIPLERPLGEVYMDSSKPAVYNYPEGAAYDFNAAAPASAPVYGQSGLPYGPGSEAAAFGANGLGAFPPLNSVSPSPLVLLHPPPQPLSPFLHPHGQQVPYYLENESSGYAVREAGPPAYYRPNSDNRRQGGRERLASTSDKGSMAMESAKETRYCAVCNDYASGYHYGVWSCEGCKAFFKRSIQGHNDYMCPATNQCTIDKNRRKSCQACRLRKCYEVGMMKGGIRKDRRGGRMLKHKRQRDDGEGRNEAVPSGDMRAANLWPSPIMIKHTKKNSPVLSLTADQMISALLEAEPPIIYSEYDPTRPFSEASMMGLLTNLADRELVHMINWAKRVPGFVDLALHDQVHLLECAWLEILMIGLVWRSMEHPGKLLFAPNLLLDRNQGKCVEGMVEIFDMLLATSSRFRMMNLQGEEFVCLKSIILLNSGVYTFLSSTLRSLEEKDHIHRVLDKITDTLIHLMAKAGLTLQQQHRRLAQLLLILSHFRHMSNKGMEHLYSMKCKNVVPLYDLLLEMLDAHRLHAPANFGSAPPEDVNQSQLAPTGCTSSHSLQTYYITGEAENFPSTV
Chain of Cellular tumor antigen p53 (Homo sapiens) (P04637 whole entry, looked up): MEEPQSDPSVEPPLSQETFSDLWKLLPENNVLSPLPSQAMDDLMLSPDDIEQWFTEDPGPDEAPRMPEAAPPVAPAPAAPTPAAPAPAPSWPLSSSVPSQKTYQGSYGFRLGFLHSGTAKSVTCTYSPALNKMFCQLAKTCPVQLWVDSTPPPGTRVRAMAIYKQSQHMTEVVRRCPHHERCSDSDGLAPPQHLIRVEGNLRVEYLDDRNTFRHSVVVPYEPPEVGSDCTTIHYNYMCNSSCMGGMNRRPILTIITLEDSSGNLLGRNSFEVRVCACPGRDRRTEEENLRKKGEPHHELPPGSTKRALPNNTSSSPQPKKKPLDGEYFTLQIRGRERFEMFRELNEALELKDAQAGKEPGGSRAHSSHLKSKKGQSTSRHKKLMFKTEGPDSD
Chain of Estrogen receptor (Homo sapiens) (P03372 whole entry, looked up): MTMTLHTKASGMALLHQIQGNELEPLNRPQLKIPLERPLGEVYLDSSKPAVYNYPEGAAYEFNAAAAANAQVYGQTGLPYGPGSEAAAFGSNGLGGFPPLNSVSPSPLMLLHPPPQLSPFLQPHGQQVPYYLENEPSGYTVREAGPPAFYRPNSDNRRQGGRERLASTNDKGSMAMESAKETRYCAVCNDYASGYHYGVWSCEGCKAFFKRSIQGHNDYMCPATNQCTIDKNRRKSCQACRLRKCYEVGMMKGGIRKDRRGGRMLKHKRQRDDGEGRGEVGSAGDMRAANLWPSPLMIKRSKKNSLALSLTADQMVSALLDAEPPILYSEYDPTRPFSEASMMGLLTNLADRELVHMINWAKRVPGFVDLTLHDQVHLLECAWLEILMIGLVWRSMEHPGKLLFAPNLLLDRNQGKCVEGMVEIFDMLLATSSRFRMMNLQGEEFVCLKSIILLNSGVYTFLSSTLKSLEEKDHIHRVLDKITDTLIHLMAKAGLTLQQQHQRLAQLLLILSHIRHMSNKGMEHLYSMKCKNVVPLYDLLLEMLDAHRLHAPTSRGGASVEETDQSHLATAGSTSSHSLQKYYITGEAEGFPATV
Chain of mouse Estrogen Receptor alpha (Era), Esr1 (gene 13982) (P19785 whole entry, looked up): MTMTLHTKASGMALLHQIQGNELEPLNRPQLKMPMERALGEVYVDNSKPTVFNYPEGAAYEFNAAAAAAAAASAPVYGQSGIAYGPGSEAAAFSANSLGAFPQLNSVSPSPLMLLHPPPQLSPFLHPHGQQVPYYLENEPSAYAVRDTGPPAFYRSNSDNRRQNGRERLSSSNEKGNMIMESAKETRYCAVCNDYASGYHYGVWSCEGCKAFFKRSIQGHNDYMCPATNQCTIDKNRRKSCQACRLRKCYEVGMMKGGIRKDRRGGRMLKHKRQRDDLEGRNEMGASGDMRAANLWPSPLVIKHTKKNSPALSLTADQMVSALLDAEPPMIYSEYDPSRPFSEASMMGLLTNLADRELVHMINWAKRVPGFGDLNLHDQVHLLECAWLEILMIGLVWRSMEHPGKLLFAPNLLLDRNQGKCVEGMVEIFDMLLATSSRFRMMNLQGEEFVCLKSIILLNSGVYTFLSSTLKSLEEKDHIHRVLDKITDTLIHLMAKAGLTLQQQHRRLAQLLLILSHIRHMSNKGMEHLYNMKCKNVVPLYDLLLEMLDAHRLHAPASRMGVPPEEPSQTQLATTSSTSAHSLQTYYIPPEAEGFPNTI
Chain of rat Oxytocin Receptor (OXT), Oxtr (gene 25342) (P70536 whole entry, looked up): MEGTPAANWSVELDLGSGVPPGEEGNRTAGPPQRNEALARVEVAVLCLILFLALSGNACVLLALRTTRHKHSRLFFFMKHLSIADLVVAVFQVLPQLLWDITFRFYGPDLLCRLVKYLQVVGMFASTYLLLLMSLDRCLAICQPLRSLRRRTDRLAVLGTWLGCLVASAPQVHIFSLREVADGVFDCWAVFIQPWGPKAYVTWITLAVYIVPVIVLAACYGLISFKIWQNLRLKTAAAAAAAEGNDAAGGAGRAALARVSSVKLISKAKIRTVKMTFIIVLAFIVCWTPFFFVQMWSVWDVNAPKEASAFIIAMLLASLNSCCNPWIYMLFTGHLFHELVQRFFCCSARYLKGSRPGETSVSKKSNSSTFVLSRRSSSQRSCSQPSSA
Chain of PGR (gene 5241) (P06401 whole entry, looked up): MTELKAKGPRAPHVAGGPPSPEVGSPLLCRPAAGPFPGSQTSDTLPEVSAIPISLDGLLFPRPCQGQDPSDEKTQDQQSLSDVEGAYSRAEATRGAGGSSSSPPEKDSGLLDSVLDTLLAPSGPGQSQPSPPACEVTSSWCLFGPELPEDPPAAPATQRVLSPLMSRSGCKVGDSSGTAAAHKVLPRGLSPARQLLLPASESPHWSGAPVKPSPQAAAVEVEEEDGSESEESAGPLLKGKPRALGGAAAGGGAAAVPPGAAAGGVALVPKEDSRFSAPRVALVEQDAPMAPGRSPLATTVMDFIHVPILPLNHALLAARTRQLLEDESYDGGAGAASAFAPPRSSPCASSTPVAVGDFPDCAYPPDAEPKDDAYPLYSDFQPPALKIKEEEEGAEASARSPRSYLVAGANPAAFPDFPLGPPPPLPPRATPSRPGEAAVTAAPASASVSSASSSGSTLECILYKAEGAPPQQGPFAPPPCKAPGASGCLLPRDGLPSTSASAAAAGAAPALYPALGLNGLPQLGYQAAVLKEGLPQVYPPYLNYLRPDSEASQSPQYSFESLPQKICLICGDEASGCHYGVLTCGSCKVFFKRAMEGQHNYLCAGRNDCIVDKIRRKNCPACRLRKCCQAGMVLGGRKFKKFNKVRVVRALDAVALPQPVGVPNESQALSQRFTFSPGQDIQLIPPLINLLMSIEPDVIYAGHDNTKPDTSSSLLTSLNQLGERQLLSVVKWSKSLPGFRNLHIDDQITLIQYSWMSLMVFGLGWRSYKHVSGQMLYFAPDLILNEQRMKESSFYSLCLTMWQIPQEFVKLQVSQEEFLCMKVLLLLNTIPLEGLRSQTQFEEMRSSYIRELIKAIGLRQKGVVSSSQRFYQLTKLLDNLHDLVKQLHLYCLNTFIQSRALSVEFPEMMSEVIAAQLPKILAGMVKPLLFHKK

With `CCOP(=S)(OCC)Oc1cnc2ccccc2n1`, the outcome in assay [1], in [2], in assay [3], in assay [4], in assay [5] and in assay [6] was inactive. Also, the result in assay [7], in [8], in assay [9] and in [10] was inactive.

On to `CC(Oc1ccc(Oc2ncc(C(F)(F)F)cc2Cl)cc1)C(=O)O` (configuration not stated), for which the result in assay [1], in assay [11], in assay [2], in assay [3], in [4] and in assay [12] was inactive. The result in [10] and in assay [13] was inactive.

For `CC(=O)[O][Pb]([c]1ccccc1)([c]1ccccc1)[c]1ccccc1`, the result in [1] was inactive. Also, the AC50 was 8.22 µM (active) in [11]; 0.458 µM (active) in [2]; 23.3 µM (active) in assay [3]; 4.03 µM (active) in assay [4]; 38.7 µM (active) in assay [14]; 0.655 µM (active) in assay [12]. Moreover, the values for the AC50 in assay [5], in [6] and in [7] were 32.7 µM (active), 1.32 µM (active) and 32.5 µM (active), respectively.

With `CSc1ccc(C(=O)C(C)(C)N2CCOCC2)cc1`, the AC50 in [11] is 25 µM (active). Besides, the compound was called inactive in assay [15], in assay [2], in assay [3], in assay [4], in assay [5] and in assay [6].

With `CCCCOC(=O)CCCCCCCCC(=O)OCCCC`, the compound was classed as inactive in assay [16].

As for `O=[N+]([O-])c1ccc(Oc2ccc(C(F)(F)F)cc2[N+](=O)[O-])cc1`, the outcome in [1], in [14], in [12], in assay [5], in assay [6] and in assay [7] was inactive.

With `[Hg+2].[I-].[I-]`, the call in assay [1] and in [11] was inactive. The AC50 was 35.4 µM (active) in assay [2]; 54.2 µM (active) in assay [3]; 70.1 µM (active) in assay [4]; 72.1 µM (active) in assay [14]; 18.4 µM (active) in assay [12]; 73.7 µM (active) in assay [5]. For the same compound, the AC50 was 57.5 µM (active) in assay [6] and 33 µM (active) in [7].

In the case of `COP(=O)(OC)Oc1ccc([N+](=O)[O-])cc1`, the compound was classed as inactive in assay [1], in [11], in [15], in [14], in [5] and in assay [6]. For the same compound, the result in assay [7] and in assay [8] was inactive.

`COP(=S)(NC(C)C)Oc1ccc(C)cc1[N+](=O)[O-]` (configuration not stated): the AC50 in assay [1] was 9.3 µM (active); in assay [11] it was 11.5 µM (active); in assay [17], 20.3 µM (active). The compound was called inactive in assay [18], in [19] and in assay [20].

Turning to `c1coc(-c2nc3ccccc3[nH]2)c1`, the result in assay [1], in assay [11], in [14], in assay [12] and in assay [6] was inactive.

Consider `CCOC(=O)COc1ccc2c(c1)CC(NCC(O)c1cccc(Cl)c1)CC2` (configuration not stated), for which the call in [16] was inactive.
